From PubChem BioAssay (NCI) come the findings set out here.

Molecules are shown by their SMILES. About 83,000 compounds went through this panel and 20% of them were active in at least one assay; those are over-represented in the sample as a whole.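 Compound tested at a single concentration for 48 hours in 96-well plates; a percent growth value below 10 was scored as active.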 Values without a mark were called inactive. Calls of active or inactive are those of the source.

For this test, the system named is OVCAR-3 ovarian. Put plainly: NCI-60 one-dose screen, 48 h (100 = growth as untreated, 0 = no growth, -100 = all killed). The note with it: 10 µM unless noted.
`CC1=CCC[C@@H]2C1(C)CC[C@H](C)[C@@]2(C)CC1=CC(=O)C(SC(C)(C)C)=CC1=O` (stereo partly drawn): the growth was 84.9%.
Next, `CCn1cc(CNc2ccc(C(=O)Nc3cc4cc(OC)c(OC)cc4c(C)n3)cc2)c(C)n1`: 33.7%.
For `CCCCN1C(=O)/C(=c2\sc3n(c2=O)NC2C(N=3)N(CC)C(=O)N2CC)c2ccccc21` (stereo not drawn), the growth is 0.018% (active).
Next, `NC(=O)c1c(NC(=O)c2ccc(Cl)cc2)sc2c1CCC(=O)C2`: 32.6%; `CC1(C)CC[C@]2(C(=O)O)CC[C@]3(C)C(=CC[C@@H]4[C@@]5(C)C[C@@H](Cc6cn([C@@H]7O[C@H](CO)[C@@H](O)[C@H](O)[C@H]7O)nn6)[C@H](O)C(C)(C)[C@@H]5CC[C@]43C)[C@@H]2C1`: 104%; `CCNCc1ccc(O)c2ncccc12`: 37.7%.
Next, `CC(C)c1ccc(C(=O)Nc2sc3cc(O)ccc3c2C#N)cc1`: 16.4%; `CCOC(=O)c1c(NC(=O)CSc2n[nH]c3nc4ccccc4n23)sc(CC)c1C`: 106%.
For `COc1cccc(/C=C/C(=O)c2cc3c(N)c(C(=O)Nc4cccc(Cl)c4C)sc3nc2C)c1`, the growth is -60.5% (active).
With `Cc1nn(-c2ccccc2)c(N2CCCCC2)c1/C=N/NC(=O)Cn1c(=O)sc2ccccc21` the figure was 81.9%.
As to `COC(=O)Cc1nc(C#N)c(N(C)C)o1`, the growth is 109%.
Next, `N=C(N)c1ccc(-c2ccc(-c3ccc(Cl)cc3Cl)s2)cc1F`: -79.3% (active); `C/C(C=O)=C\c1ccc2c(c1)OCO2`: 132%.
